Test results taken from PubChem BioAssay AID743280 (The Scripps Research Institute Molecular Screening Center, 2014).
Screen size: about 2,000 compounds; about 680 (34%) were called active.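 The calls were made as follows: active = mean inhibition across triplicates above the hit cutoff set in the earlier primary screen (cut at about 19% in these data); inactive = the rest.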 These entries were drawn from the full list.

molecular target: Group 3 secretory phospholipase A2 (Homo sapiens) (UniProt Q9NZ20); experiment: HGIII-sPLA2 enzyme inhibition – biochemical, QFRET, triplicate, confirmation (AID 743280); conditions: recombinant hGIII-sPLA2, BODIPY PC-A2 QFRET fluorescence; at 12.2 µM; stronger effect = higher value;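 also: 0% = enzyme with DMSO and 100% = DMSO wells lacking enzyme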
Sequence (Q9NZ20 whole entry, looked up): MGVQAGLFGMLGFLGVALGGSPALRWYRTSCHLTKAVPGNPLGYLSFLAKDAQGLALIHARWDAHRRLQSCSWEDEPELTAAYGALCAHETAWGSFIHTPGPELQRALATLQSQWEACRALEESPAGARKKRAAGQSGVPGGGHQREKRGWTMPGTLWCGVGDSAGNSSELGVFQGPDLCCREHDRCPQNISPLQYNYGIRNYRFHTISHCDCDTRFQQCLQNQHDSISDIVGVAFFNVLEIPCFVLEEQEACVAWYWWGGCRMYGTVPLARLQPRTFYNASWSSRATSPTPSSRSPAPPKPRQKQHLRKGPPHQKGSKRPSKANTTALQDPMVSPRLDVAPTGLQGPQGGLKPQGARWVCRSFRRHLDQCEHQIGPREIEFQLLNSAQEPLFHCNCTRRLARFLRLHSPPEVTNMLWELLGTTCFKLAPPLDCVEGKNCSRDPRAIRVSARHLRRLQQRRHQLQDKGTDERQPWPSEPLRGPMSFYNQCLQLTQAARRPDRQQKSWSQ

SMILES	inhibition
Cc1cc(-n2nc(C)cc2C)n2ncc(-c3ccccc3)c2n1	14.7% (inactive)
COc1cc(OC)cc(C2=Cc3ccccc3C(CC(=O)c3ccco3)N2c2ccc(-c3cnc(OC)nc3)cc2)c1 (stereo not given)	1.48% (inactive)
CCOC(=O)C1(Cc2cccc(OC)c2)CCCN(C(=O)CCSC)C1 (stereo not given)	2.05% (inactive)
C/C(=N/NC(=O)c1cc(Cl)ccc1O)C12CC3CC(CC(C3)C1)C2	15.1% (inactive)
S=c1[nH]nc(-c2ccco2)n1/N=C/c1ccccc1	13.8% (inactive)
NC(Cc1ccccc1)c1csc(Nc2cc(Oc3ccccc3)ncn2)n1 (stereo not given)	9.47% (inactive)
N=C(N)SCc1cccc2ccccc12	23.3% (active)
Cc1[nH]c(N)nc(=S)c1CCCNc1ccccc1	18.5% (inactive)
Cc1ccc(NC(=S)NNC(=O)CSc2nnc(SCc3ccccc3Cl)s2)cc1	3% (inactive)
COc1ccc(NC(=O)C2C3C=CC(C3)C2C(=O)NCc2ccccn2)c(OC)c1 (stereo not given)	1.31% (inactive)
Cn1c2c(c(=O)n(C)c1=O)C1c3ccccc3OCC1C(C)(C)O2 (stereo not given)	-1.2% (inactive)
CC(=O)/C(=N\Nc1ccc(Cl)cc1Cl)Sc1cccc2cccnc12	-6.23% (inactive)
CCOC(=O)NC(=O)/C(C#N)=C\c1ccccc1	-5.62% (inactive)
O=C(NNC(=S)NC1CCCCC1)c1ccccc1Cl	31.4% (active)
O=C(CCl)NNc1cccc(Cl)n1	74.6% (active)
CCOc1ccc(/C=N/NC(N)=S)cc1	12.7% (inactive)
CCc1cc(-c2n[nH]c(=S)n2CC(C)C)cs1	24.9% (active)
CC(=O)NC(c1cccs1)c1cc(Br)c2cccnc2c1O (stereo not given)	19.7% (active)
O=C(Nc1cccc(F)c1)c1cc(-c2ccco2)nc2ccccc12	9.4% (inactive)
CC[C@]1(O)C[C@@H]2CN(CCc3c([nH]c4ccccc34)[C@@](C(=O)OC)(c3cc4c(cc3OC)N(C)[C@H]3[C@@](O)(C(=O)OC)[C@H](OC(C)=O)[C@]5(CC)C=CCN6CC[C@]43[C@@H]65)C2)C1	10.2% (inactive)
COc1ccc2c(c1)c(=Cc1ccc(N(C)C)cc1)c1cc(-c3ccccc3)[n+](C)n12	45.1% (active)
Cc1cc(-c2n[nH]c(=S)n2-c2ccc(C)c(C)c2)no1	24.4% (active)
COc1ccc(C(N)c2csc(NC(=O)Nc3cccc(C(F)(F)F)c3)n2)cc1 (stereo not given)	23% (active)
N#CC1(Nc2ccc(-c3ccc(Cl)cc3)cc2)CCCC1	24.4% (active)
COc1cccc(NC(C)=[N+](C)CCNS(=O)(=O)c2ccc(Cl)cc2)c1	-1.54% (inactive)
Cc1c(NC(=S)NCc2ccc(F)cc2)cccc1[N+](=O)[O-]	3.91% (inactive)
Cn1cc(Cl)c(C(=O)NNC(=S)Nc2cccc(Cl)c2)n1	42.3% (active)
Oc1ccc2ccccc2c1N=Nc1nccs1	47.5% (active)

SMILES	inhibition
CCOc1ccc(Br)cc1CSC(=N)N	26% (active)
CCCCn1c(N)c(N(CCOC)C(=O)COc2c(C)cccc2C)c(=O)[nH]c1=O	10.8% (inactive)
CSc1ccc(NC(=O)/C=C/C(=O)O)cc1	-0.31% (inactive)
CCCCCCCCCCOC(=O)C[N+](C)(C)CC1CCCCC1O (stereo not given)	4.96% (inactive)
CCCCOc1ccc(CSC(=N)N)cc1[N+](=O)[O-]	25.2% (active)
Cc1ccc2sc(NNC(=O)c3ccc4c(c3)OCCO4)nc2c1C	38.7% (active)
CC(C)(C)c1cc2cccnc2n1Cc1cccc(F)c1	13.1% (inactive)
COCCn1c(SCC(=O)Nc2cc(OC)ccc2OC)nc2c(c1=O)SC(C)C2 (stereo not given)	-3.55% (inactive)
Cc1nnc(Sc2nc3c(c(=O)[nH]c(=O)n3C)n2Cc2ccccc2)s1	-3.34% (inactive)
O=C(/C=C/c1c(Cl)cccc1Cl)NCc1ccccc1	3.51% (inactive)
Cc1sc2nc(SCC(=O)c3ccc(O)c(O)c3)n(Cc3ccco3)c(=O)c2c1C	-10.3% (inactive)
O=C(NNc1ccccn1)c1ccc(Cl)nc1	25.9% (active)
O=C(NC(=S)Nc1ncccn1)c1ccccc1Br	10.1% (inactive)
Cc1ccc(S(=O)(=O)N2CCOCC2)cc1C(=O)NC(=S)N(Cc1ccccc1)C(C)C	21.7% (active)
CC1=CC(C)(C)NC(=S)N1c1ccccc1	14.3% (inactive)
CC(=O)Oc1ccc2c(c1)C(=O)c1ccccc1C2=O	1.09% (inactive)
Nc1[nH]c(C(=O)c2ccccc2)c(-c2ccc(Br)cc2)c1C(=O)NC1CC1	12.2% (inactive)
O=C(NNC(=S)Nc1ccc(Br)cc1Cl)c1ccco1	32.4% (active)
CN(C)c1ccc(NC(=O)NC2CCCCN(Cc3ccc(Cl)cc3)C2=O)cc1 (stereo not given)	6.59% (inactive)
C/C(=N\Nc1ccc(Cl)nn1)c1ccccc1O	7.83% (inactive)
Cc1ccccc1NC(=O)C1CCN(c2ncccn2)CC1	-1.34% (inactive)
NC[C@H](Cc1ccccc1)NCCc1cc(C(F)(F)F)cc(C(F)(F)F)c1	23.4% (active)
C#CCCCc1nc2ccccc2c(=O)n1N	1.47% (inactive)
CN(C)S(=O)(=O)c1cccc(NC(=S)N/N=C/C(=O)c2ccccc2)c1	33.4% (active)
Nc1ccc(Nc2ccccc2)cc1	17.8% (inactive)
CCN(CC(=O)NC1CCS(=O)(=O)C1)S(=O)(=O)c1ccccc1 (stereo not given)	-6.89% (inactive)
Cc1cc(NCCc2c[nH]c3ccccc23)ccc1Oc1cccnc1	10.5% (inactive)
